From PubChem BioAssay AID463095 (Sanford-Burnham Center for Chemical Genomics, 2010)
Some of the results follow. The source made the active and inactive calls.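 Rule for the calls: active = proliferation increase above 40% at any of the four tested concentrations; inactive = the rest.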

Experiment: MIN6 insulinoma cell replication enhancers – MIN6 cells, mouse, confirmation (AID 463095)
Settings: MIN6 beta-cell proliferation, ATPlite luminescence, 48 h, cells kept in 0.2% serum, scaled between 0.2% and 10% serum; series mostly up to 50 µM; proliferation increase: at the top concentration

Proliferation increase, inactive:
COc1ccc(CCn2c(=N)c(C(=O)NCc3ccco3)cc3c(=O)n4cccc(C)c4nc32)cc1 -6.4%
CCOC(=O)Nc1sc(C(=O)N(C)C)c(C)c1C(=O)OCC 1.6%
C/C(=N\NC(=O)c1ccccc1C)c1ccc(N2CCOCC2)cc1 -1.7%
Fc1ccc(CNCc2ccc(Br)cc2)cc1 -3.9%
Cc1cc(NC(=O)c2ccco2)c(=O)n(Cc2c(F)cccc2Cl)c1 1%
Cc1ccc(S(=O)(=O)N2CCCCC2)cc1C(=O)N1CCN(CCO)CC1 2.7%
CCn1c(=O)n(CC)c2cc(N3CCCC3)c(NC(=O)c3ccccc3Br)cc21 -6.1%
O=C(Nc1ccc(F)cc1)C1CCCN(S(=O)(=O)c2ccc(-n3cnnn3)cc2)C1 (stereo unspecified) -1.4%
COC(=O)Nc1sc2nc(C)cc(C)c2c1-n1cccc1 -0.5%
CC(=O)OC(C(=O)NC1CCCCC1)c1ccccc1 (stereo unspecified) -0.2%
Cn1nc(-c2ccccc2)c2cc([N+](=O)[O-])ccc21 1.7%
COc1cc2c(cc1OC)C(C(=O)NCc1ccco1)C1c3ccccc3CCN1C2=O (stereo unspecified) 4.1%
Cc1ccccc1NC(=S)NNC(=O)c1cccc(Br)c1 -5.1%
COc1cccc(CNC(=O)C2CCCN(c3ncnc4c3nc3n4CCCCC3)C2)c1 (stereo unspecified) -4.3%
CCCNC(=O)CCn1nc(-c2ccccc2)c2ccccc2c1=O 5.5%
CC(=O)c1cnc(-c2ccccc2)s1 -0.6%
N#Cc1cccc(CN2CCC(=O)N([C@H](CO)c3ccccc3)CC2)c1 1%
COc1ccccc1N=Cc1c(O)c2ccccc2oc1=O -3.9%
COCCNc1nc(-c2ccccc2)nc2c1oc1ccccc12 -6.4%
Cc1ccccc1CNC(=O)CCC(=O)N1Cc2ccccc2Oc2ncccc21 1.4%
CCOC(=O)C1=C(CC)OC(N)=C(C#N)C1c1ccc(F)cc1F (stereo unspecified) -1.9%
